Assay results taken from the supplement of paper PMC3334620.
The full ranking holds about 33,000 sequences; the median of “E-score (-0.5 to 0.5)” is about -0.016, and the highest 2% start at about 0.32. The entries come from a sample that favours the highest values as a whole.

molecular target: T1, Stp1 (UniProt B3LFK1); test: PBM E-score (8-mer binding enrichment) (E-score (-0.5 to 0.5)); higher = stronger / more preferred TF binding; settings: protein concentration: 200 nM; construct: GST-full length
T1 sequence: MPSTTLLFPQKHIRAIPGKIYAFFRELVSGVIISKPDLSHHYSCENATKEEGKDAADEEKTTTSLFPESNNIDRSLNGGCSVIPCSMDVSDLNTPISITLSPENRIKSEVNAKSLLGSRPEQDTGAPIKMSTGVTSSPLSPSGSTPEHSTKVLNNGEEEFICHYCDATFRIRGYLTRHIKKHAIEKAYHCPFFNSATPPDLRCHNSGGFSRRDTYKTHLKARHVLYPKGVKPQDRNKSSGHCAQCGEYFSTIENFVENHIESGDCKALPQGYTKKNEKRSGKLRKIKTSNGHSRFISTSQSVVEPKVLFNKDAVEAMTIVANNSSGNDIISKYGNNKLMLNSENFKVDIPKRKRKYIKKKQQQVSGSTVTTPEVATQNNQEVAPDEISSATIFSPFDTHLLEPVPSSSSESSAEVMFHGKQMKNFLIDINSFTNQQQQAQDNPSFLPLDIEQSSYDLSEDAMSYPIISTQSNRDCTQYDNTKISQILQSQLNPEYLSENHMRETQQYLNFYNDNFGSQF
Procedure: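 Universal 'all 10-mer' protein binding microarrays (Agilent AMADID 015681) probed with GST-tagged S. cerevisiae TFs (full-length or DBD) made by in vitro transcription/translation (PURExpress), about 100-200 nM. Bound TF was detected with fluorescent anti-GST. Each ungapped 8-mer (which stands for itself and its reverse complement) is scored by the PBM enrichment score (E-score), a modified Wilcoxon-Mann-Whitney statistic from -0.5 to +0.5, computed with the Universal PBM Analysis Suite. Scale: above 0.35 generally sequence-specific binding.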

Point of comparison: CAGGCACA, “PBM E-score” value -0.259. Against it:
- AGGCCGGG — higher, -0.163
- CTGAAAGC — higher, 0.0435
- ACTACTGA — higher, -0.0374
- AGCCAGGC — higher, -0.101
- AAGGCGGC — higher, 0.319
- GAGGCGGC — higher, 0.374
- CAGGCGGC — higher, 0.3
- GAGGCGGA — higher, -0.00688
- GAGGAGGC — higher, 0.00167
- AAGGCGGA — higher, -0.099
- GGAAACTA — higher, -0.133
- TCAATGAA — higher, 0.0662
- ACCAAGTG — higher, -0.0911
- GAGTAGAC — higher, 0.0184
- AGTCGAAC — higher, -0.146
- CAAATGCC — higher, 0.227
- GAAATGCA — higher, -0.0558
- CCCATGCC — higher, -0.0109
- CTAATGCC — higher, 0.221
- ATGATGCC — higher, 0.337
- ATGATGCG — higher, 0.148
- ACCATGCC — higher, 0.199
- GAAATGCC — higher, 0.358
- GCCATGCC — higher, 0.324
- ATAATGCC — higher, 0.325
- ATAATGCG — higher, -0.0164
- CTGATGCC — higher, 0.187
- TACACACA — higher, 0.202
- ATGGATTA — higher, -0.0582
- ACCTGGAT — lower, -0.266
- GAAGCATA — higher, -0.00057
- GTCACAAA — higher, -0.0375
- AGTCATTG — lower, -0.381
- CACACTCA — higher, 0.0928
- AAATTTCT — higher, -0.0455
- CCGATGCC — higher, 0.264
- AAAATGCC — higher, 0.352
- GCGATGCA — higher, -0.156
- AAAATGCT — higher, 0.164
- GCGATGCC — higher, 0.319
- AAAATGCA — higher, -0.0731
- ACTCACAC — higher, -0.063
- CAATCCAA — higher, 0.0601
- AAGCTGGG — higher, -0.164
- AGCAATTA — higher, 0.0484
- CCCACACC — higher, -0.0557
- CAGCGGCA — higher, 0.3
- GAGCGGCA — higher, 0.44
- AAGCGGCA — higher, 0.455
- GAGCGGAA — higher, 0.141
- AAGCGGAT — higher, -0.0611
- AAGCGGGA — higher, -0.095
- AAGCGGCT — higher, 0.354
- AAGCGGAA — higher, 0.0259
- CAGCGGCG — higher, 0.34
- TAGCGGCA — higher, 0.291
- CAGCGGCC — higher, -0.111
- AAGCGGGT — higher, -0.0561
- AAAGTTAA — higher, 0.102
- CCCCAGTC — lower, -0.324
- ACGTGTTA — higher, 0.116
- GTAAGAGA — higher, -0.0111
- AACTCTAC — higher, -0.212
- AATCGCTC — lower, -0.292
- TGAGATCA — higher, 0.0358
- GAGGGGGC — lower, -0.277
- CTGACCAG — higher, -0.136
- AAGCGGCG — higher, 0.458
- AAGCGGAG — higher, -0.0617
- AAGCGGCC — higher, 0.282
- CGGCGTTC — higher, 0.391
- AGGCGTTA — higher, 0.236
- GGGCGTTA — higher, 0.206
- CGGCGTTA — higher, 0.454
- AGGCGTTC — higher, 0.0316
- CAGCGTTC — higher, 0.0494
- CGGAGGAA — higher, -0.229
- CCTCCATA — higher, 0.0205
- CCCCGCAG — higher, -0.0786
- GGCCGCAA — higher, 0.131
- TGCCGCAA — higher, 0.333
- TACCGCAA — higher, 0.117
- CACCGCAA — higher, 0.0442
- CGCCGCAG — higher, 0.436
- AGCCGCAG — higher, 0.258
- CGCCGCAA — higher, 0.421
- GGCCGCAC — higher, 0.289
- CGCCGCAC — higher, 0.478
- CCCCGCAC — higher, -0.00823
- TGCCGCCA — higher, 0.229
- CAAAGACG — higher, 0.0347
- AAATGCAA — higher, 0.0071
- ATTAGATA — higher, 0.11
- ACTCACAA — higher, -0.0902
- CGCAGTAA — higher, 0.0664
- GGTGAGGA — higher, 0.0236
- ATGGGTCA — higher, -0.255
- CGCCATAC — higher, 0.194
- AAACCGGG — higher, -0.195
- AATCCTTC — higher, -0.128
- ATACAGAC — higher, -0.0347
- ATGTGCCA — higher, 0.137
- CCGTGCCA — higher, 0.35
- CTGTGCCC — higher, 0.242
- ATGTGCCG — higher, 0.377
- CCCTGCCG — higher, 0.161
- ATGTGCCC — higher, 0.0678
- TCGTGCCA — higher, 0.177
- GCGTGCCA — higher, 0.206
- GCGTGCCC — higher, 0.0203
- CCGTGCCC — higher, 0.365
- CCGTGACG — higher, 0.109
- CCGTGCCG — higher, 0.47
- ACTTCTGC — higher, 0.0768
- GCTTCATA — higher, 0.0285
- CTTGGCAA — higher, -0.119
- CCACCCGG — higher, -0.218
- CGCAAGTC — lower, -0.309
- GCTACTGA — higher, -0.0112
- CAAGGCTA — higher, 0.275
- CACAATGC — higher, 0.00061
- ATGTGGCG — higher, 0.322
- AGGTGCCG — higher, 0.385
- ATGTGCGG — higher, 0.213
- ACGTGCGA — higher, 0.00881
- CCGTGCAG — higher, 0.315
- AGGTGCCA — higher, -0.0228
- ATGTGGCA — higher, 0.27
- ACGTGCGG — higher, 0.357
- AGGTGCCC — higher, -0.0256
- ATGTGGCC — higher, 0.0349
- CCGTGCAA — higher, 0.325
- TCGTGCAA — higher, 0.288
- CGTTGACA — higher, 0.0374
- AGAATCTC — higher, -0.0977
- AAGGAGCC — higher, -0.0111
- CTCTTAGC — higher, 0.0466
- ACGTCGTG — higher, -0.00714
- AGTGGGCG — higher, 0.0679
- ACGTGCCG — higher, 0.39
- ACGTGCCT — higher, 0.278
- ACGTGGCA — higher, 0.152
- CCGTGGCA — higher, 0.357
- ACGTGCCC — higher, 0.18
- TCGTGGCA — higher, 0.102
- GATGGCAC — higher, 0.196
- ATCTCTTG — higher, -0.137
- AACCGCAC — higher, 0.0401
- AGCCGCAA — higher, 0.188
- AGCCGCAC — higher, 0.42
- ACCCGCAC — higher, 0.129
- AGCCGCAT — higher, 0.452
- ACCCGCAT — higher, 0.1
- CACTCTGC — higher, -0.129
- CCCTTCTC — the same, -0.259
- CTCAGGTC — higher, -0.196
- TATTAGCA — higher, 0.0213
- ACTCAAGA — higher, -0.0476
- CATATAAG — higher, 0.118
- AATATAAT — higher, 0.0522
- AATATAAG — higher, 0.32
- ACGTTTAA — higher, 0.12
- CCGTTTAA — higher, 0.349
- CCGTTTAC — higher, 0.235
- AGTTCTAA — higher, -0.0232
- TATGGCGA — higher, 0.0899
- CCATAAAG — higher, -0.0597
- CAGGCACC — higher, -0.107
- AAGGCACC — higher, 0.402
- TAGGCACA — higher, 0.132
- AAGGCACA — higher, 0.338
- GAGGCACC — higher, 0.239
- AAGGCAGA — higher, -0.164
- GAGGCACA — higher, 0.332
- GAGGCAGA — higher, -0.118
